In assay [1] the test system is TRPC4 beta (transient receptor potential cation channel C4), mouse. In words: activators of mouse TRPC4 channel, confirmation, cell-based, Fluo4 calcium, HEK293 TRPC4beta/mu-opioid, duplicates, 10 µM (AID 2426;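 active means fluorescence ratio normalized to control raised more than 50% in primary screen plus both repeat runs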;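 on activation: percent rise of integrated ratio over buffer wells lacking compound which define 0%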). Conditions: Fluo4 calcium fluorescence, at 10 µM; hits give high values.
The test system of assay [2] is transient receptor potential cation channel C4 beta (TRPC4), mouse. In words: activators of mouse TRPC4 channel, confirmation, cell-based, second round, Fluo4, HEK293 TRPC4beta/mu-opioid, 1 µM (AID 2461;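 active means primary screen active and over 50% activation in each of two duplicate runs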;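 on activation: 0% = wells without test compound as baseline of integrated fluorescence ratio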). Conditions: Fluo4 calcium fluorescence, at 1 µM; hits give high values.
In assay [3] the test system is TRPC4 (transient receptor potential cation channel C4 beta), mouse. Description: positive allosteric modulators of mouse TRPC4, confirmation, cell-based, second round, Fluo-4, HEK293 TRPC4beta/mu-opioid, 1 µM (AID 2554;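 active means primary screen hit whose fluorescence ratio, in both repeats, exceeds the weak agonist control mean by 3 SD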). Conditions: DAMGO EC20, Fluo-4 calcium flux, at 1 µM; hits give high values. Background: Calcium assays in cells follow changes in intracellular calcium, usually with a dye or a luminescent sensor.

For assay [4], the system named is TRPC4 beta (transient receptor potential cation channel C4), mouse. Description: positive allosteric modulators of mouse TRPC4, confirmation, cell-based, Fluo-4, HEK293 TRPC4beta/mu-opioid (AID 2555;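 active means primary screen hit whose calcium fluorescence ratio, in both repeats, exceeds the weak agonist control mean by 3 SD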). Conditions: DAMGO EC20, Fluo-4 calcium flux, at 10 µM; hits give high values.
Assay [5] has as its target Short transient receptor potential channel 4 (Mus musculus) (UniProt Q9QUQ5). In words: inhibitors of mouse TRPC4 channel, confirmation, cell-based, Fluo4, HEK293 TRPC4beta/mu-opioid (AID 2636;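 active means calcium signal cut by more than 3 SD below the full-agonist control yet still positive, in both repeats and the earlier primary screen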). Conditions: DAMGO, Fluo4 calcium flux, at 10 µM; hits give high values.
For assay [6] the target is unchanged. Description: inhibitors of mouse TRPC4 channel, confirmation, cell-based, second round, Fluo4, HEK293 TRPC4beta/mu-opioid, 1 µM (AID 2637;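 active means calcium signal ratio cut to more than 3 SD under the fully stimulated control mean yet still positive, in both repeats and the primary screen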;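 on inhibition: percent of integrated ratio relative to wells lacking test compound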). Conditions: Fluo4 calcium flux, DAMGO, at 1 µM; hits give high values.
Assay [7] shares this target. In words: TRPC4 positive allosteric modulators, dose response, cell-based, HEK293 TRPC4/mu-opioid, Fluo-4 calcium, EC20 DAMGO (AID 434941;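 active means earlier screen potentiator hit that boosts the TRPC4 ion channel at some dose, with a dose response; inactive means no potentiation, no dose response, or not a prior hit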;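 further: calcium entry triggered by an EC20 dose of DAMGO at the co-expressed mu-opioid receptor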).
In assay [8] the target is Short transient receptor potential channel 6 (Mus musculus) (UniProt Q61143). Description: inhibition of mouse TRPC6 channel, confirmation, selectivity assay for TRPC4 inhibitor project, cell-based, HEK293, membrane potential dye, duplicate (AID 434948;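 active means active in primary screen and both duplicates, each dropping signal beyond three positive-control SD with fluorescence still positive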). Conditions: HEK293 TRPC6, membrane potential dye fluorescence, at 10 µM, stimulated with maximal-effect acetylcholine; hits give high values.
Short transient receptor potential channel 6 (Mus musculus), sequence (Q61143 whole entry, looked up): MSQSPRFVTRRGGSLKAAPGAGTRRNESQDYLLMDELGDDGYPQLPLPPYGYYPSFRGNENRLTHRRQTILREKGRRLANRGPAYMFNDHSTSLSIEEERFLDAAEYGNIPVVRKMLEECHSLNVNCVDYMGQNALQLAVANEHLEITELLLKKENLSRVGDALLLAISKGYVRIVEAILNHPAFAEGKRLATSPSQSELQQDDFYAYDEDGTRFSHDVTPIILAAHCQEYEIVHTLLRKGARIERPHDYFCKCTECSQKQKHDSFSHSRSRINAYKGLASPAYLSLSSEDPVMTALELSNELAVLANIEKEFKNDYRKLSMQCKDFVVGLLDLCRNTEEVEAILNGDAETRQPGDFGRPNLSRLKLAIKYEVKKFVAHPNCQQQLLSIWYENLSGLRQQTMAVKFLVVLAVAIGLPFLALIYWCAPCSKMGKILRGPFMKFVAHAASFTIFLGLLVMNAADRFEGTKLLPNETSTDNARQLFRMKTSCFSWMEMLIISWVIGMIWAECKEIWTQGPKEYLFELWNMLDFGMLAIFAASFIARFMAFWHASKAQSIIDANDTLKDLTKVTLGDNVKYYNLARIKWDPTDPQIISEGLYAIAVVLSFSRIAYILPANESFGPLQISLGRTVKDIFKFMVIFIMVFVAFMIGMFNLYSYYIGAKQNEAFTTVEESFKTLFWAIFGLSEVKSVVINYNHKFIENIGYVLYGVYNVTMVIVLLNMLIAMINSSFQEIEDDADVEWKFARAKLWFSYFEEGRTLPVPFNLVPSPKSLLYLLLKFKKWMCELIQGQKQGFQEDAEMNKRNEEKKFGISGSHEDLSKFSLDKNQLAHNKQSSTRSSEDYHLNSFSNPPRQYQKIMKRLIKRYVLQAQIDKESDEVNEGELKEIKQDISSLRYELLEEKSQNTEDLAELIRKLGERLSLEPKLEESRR

For assay [9] the target is unchanged. Description: activation of mouse TRPC6 channel, confirmation, selectivity assay for TRPC4 activator project, cell-based, HEK293, membrane potential dye, duplicate (AID 434950;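 active means membrane potential signal rise above negative control mean plus 3 SD in both duplicates, also active in the earlier TRPC4 screen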;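 on activation: 0% = buffer only wells and 100% = acetylcholine maximal-effect wells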). Conditions: HEK293 TRPC6, membrane potential fluorescence, at 10 µM; hits give high values.
The target is the same in assay [10]. In words: TRPC6 potentiation by TRPC4 potentiator hits, confirmation, selectivity assay for TRPC4 potentiator project, HEK293 cells, membrane potential dye, duplicate (AID 434952;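 active means compound raising the membrane signal above positive-control mean plus 3 SD in both repeats, and a primary screen hit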). Conditions: HEK293 TRPC6, membrane potential dye fluorescence, at 10 µM, maximal acetylcholine added after compound; hits give high values.
Assay [11] addresses Short transient receptor potential channel 4 (Mus musculus) (UniProt Q9QUQ5). Description: calcium flux activators in TRPC4/5HT1a cells, counter-screen for TRPC4 activator project, cell-based, second counter screen, HEK293 TRPC4/5HT1a, Fluo-4 (AID 434977;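 active means calcium signal rise above buffer-control mean plus 5 SD in both duplicates, and also a hit in the primary screen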;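 on activation: plate controls were assay buffer for no effect and maximal serotonin response for full effect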). Conditions: Fluo-4 calcium flux, at 10 µM; hits give high values.
Assay [12] can be described thus: calcium flux inhibitors in TRPC4/5HT1a cells, confirmation, counter-screen for TRPC4 inhibitor project, cell-based, second counter screen, HEK293 TRPC4/5HT1a, Fluo-4 (AID 434978;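 active means primary screen active whose calcium signal fell more than 3 SD beyond the full-serotonin control mean in both duplicate plates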;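 on outcome: serotonin given first at submaximal then at maximal dose after compound preincubation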). Conditions: Fluo-4 calcium flux, at 10 µM, serotonin added to trigger calcium flux; hits give high values.
For assay [13], the system named is TRPC4 (mouse), co-expressed with 5HT1a in HEK293. In words: calcium flux potentiators in TRPC4/5HT1a cells, confirmation, counter-screen for TRPC4 potentiator project, cell-based, second counter screen, HEK293 TRPC4/5HT1a, Fluo-4 (AID 434979). Conditions: Fluo-4 calcium flux, at 10 µM, serotonin added at its EC20 dose; hits give high values.
Assay [14] is described as follows: calcium flux activation in mu-opioid HEK293 cells, confirmation, counter-screen for TRPC4 activator project, cell-based, HEK293 mu-opioid receptor line (AID 449723;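 active means hit in primary screen, with calcium signal over 5 SD above buffer well mean in both duplicates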;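 further: counter screen cells carry the mu-opioid receptor alone and lack TRPC4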). Conditions: Fluo-4 calcium fluorescence, at 10 µM; hits give high values.
Assay [15] can be described thus: calcium flux enhancement in mu-opioid HEK293 cells, confirmation, counter-screen for TRPC4 allosteric potentiator project, cell-based, HEK293 mu-opioid receptor line (AID 449724;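 active means calcium signal rise more than 3 SD above the low-dose agonist control mean, in both duplicate plates and the primary screen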;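 further: HEK293 cells carrying mu-opioid receptor only with no TRPC4 channel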). Conditions: Fluo-4 calcium flux, at 10 µM, compound added before EC20 DAMGO stimulus; hits give high values.

For part of these data: Potency and affinity values are given separately. The source made the active and inactive calls.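 How the source made its calls, unless noted: active means signal rise over 3 SD above mean of control wells given weak agonist, in both repeats and first screen; inactive means the rest.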

Short transient receptor potential channel 4 (Mus musculus), sequence (Q9QUQ5 whole entry, looked up): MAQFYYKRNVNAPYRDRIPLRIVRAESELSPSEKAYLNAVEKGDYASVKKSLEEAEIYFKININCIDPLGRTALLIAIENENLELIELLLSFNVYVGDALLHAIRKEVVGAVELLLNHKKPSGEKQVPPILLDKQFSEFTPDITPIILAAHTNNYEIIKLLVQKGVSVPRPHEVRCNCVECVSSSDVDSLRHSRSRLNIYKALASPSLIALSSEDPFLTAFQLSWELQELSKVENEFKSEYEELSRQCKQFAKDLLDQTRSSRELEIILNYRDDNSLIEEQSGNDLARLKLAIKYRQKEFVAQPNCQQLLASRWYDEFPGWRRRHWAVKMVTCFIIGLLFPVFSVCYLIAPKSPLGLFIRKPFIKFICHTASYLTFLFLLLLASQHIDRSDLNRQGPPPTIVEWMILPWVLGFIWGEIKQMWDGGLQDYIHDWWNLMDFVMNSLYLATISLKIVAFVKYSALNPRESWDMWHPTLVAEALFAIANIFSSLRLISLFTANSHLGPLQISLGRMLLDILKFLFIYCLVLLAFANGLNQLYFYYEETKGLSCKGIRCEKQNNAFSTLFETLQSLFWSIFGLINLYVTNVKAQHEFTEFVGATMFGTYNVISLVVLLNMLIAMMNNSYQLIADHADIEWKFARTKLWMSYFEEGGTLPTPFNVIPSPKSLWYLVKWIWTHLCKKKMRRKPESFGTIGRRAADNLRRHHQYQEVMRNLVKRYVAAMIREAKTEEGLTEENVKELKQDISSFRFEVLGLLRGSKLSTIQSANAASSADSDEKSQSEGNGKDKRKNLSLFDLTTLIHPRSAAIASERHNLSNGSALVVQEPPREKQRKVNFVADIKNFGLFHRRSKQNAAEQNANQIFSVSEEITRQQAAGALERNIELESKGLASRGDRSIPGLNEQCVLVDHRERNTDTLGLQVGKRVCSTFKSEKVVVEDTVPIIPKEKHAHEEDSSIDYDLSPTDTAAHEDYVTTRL

In the case of `O=C(NC1CC1)C1=C[C@H](C2CCCCC2)C[C@H](OCc2ccc(CO)cc2)O1`, the activation in [1] was 337% (active); in assay [9], 41% (active); in assay [11], 131% (active). Also, the result in [2], in [3], in assay [4], in assay [6], in assay [7] and in [8] was inactive. Further, the outcome in assay [10], in assay [13], in [14] and in assay [15] was inactive. The inhibition in assay [5] was 75% (active); in assay [12] it was 9.94% (active).
Take `COc1ccc(Cl)cc1NC(=O)CNCC(c1ccccc1)N(C)C` (stereo not given): the result in [1], in [2], in [3], in assay [4], in assay [7] and in [8] was inactive. In addition, the result in assay [10], in assay [11], in assay [12], in [13], in [14] and in assay [15] was inactive. The inhibition in [5] is 100% (active); in [6], 60% (active). In addition, the activation in assay [9] was 52.5% (active).
Regarding `COc1ccc(C(CNC(=O)c2cccc3cccnc23)N(C)C)cc1` (stereo not given), the activation was 132% (active) in [1] and 33% (active) in assay [9]. In addition, the result in [2], in [3], in assay [4], in [5], in [7] and in [8] was inactive. The result in assay [10], in assay [11], in assay [12], in assay [13], in [14] and in [15] was inactive. Besides, the inhibition in assay [6] was 80% (active).
As to `CCn1cc(CN2CCC(n3nccc3NC(=O)CCCc3ccccc3)CC2)cn1`, the outcome in assay [1], in assay [2], in assay [3], in assay [4], in assay [7] and in [8] was inactive. Moreover, the outcome in assay [10], in assay [11], in assay [12], in assay [13], in assay [14] and in assay [15] was inactive. For the same molecule, the inhibition in assay [5] is 95% (active); in assay [6], 58% (active). Further, the activation in assay [9] was 36% (active).
As for `CC(=O)Nc1ccc(C2(c3ccc(NC(C)=O)cc3)C(=O)Nc3ccccc32)cc1`, the result in assay [1], in assay [2], in assay [3], in assay [4], in assay [7] and in [8] was inactive. For the same molecule, the outcome in assay [10], in assay [11], in assay [12], in assay [13], in assay [14] and in assay [15] was inactive. For the same molecule, the figures for the inhibition in assay [5] and in assay [6] were 83% (active) and 61% (active), respectively. Also, the activation in assay [9] was 30% (active).
Regarding `COc1ccc(C(CNC(=O)Cc2ccc3ccccc3c2)N(C)C)cc1` (stereo not given), the activation is 171% (active) in [1], 88% (active) in assay [2] and 55.5% (active) in assay [9]. Moreover, the result in assay [3], in assay [4], in assay [5], in assay [7], in assay [8] and in assay [10] was inactive. In addition, the outcome in assay [11], in [12], in assay [13], in assay [14] and in assay [15] was inactive. The inhibition in assay [6] was 98% (active).
On to `O=c1c2c(-c3ccccc3)csc2ncn1/N=C/c1cccc([N+](=O)[O-])c1O`, for which the result in assay [1], in [2], in assay [3], in [4], in [7] and in assay [8] was inactive. The molecule was classed as inactive in assay [9], in assay [10], in assay [13], in assay [14] and in assay [15]. The inhibition in assay [5] is 90% (active); in assay [6] it was 39% (active); in assay [12] it was 27.2% (active). In [11], the activation is 36.1% (active).
For the molecule `Cc1c(C(=O)N(Cc2cccs2)C2CCS(=O)(=O)C2)oc2ccccc12` (stereo not given), the outcome in [1], in [2], in assay [3], in assay [4], in assay [6] and in assay [7] was inactive. Besides, the molecule was classed as inactive in [8], in assay [10], in assay [11], in assay [12], in assay [13] and in assay [14]. Besides, in assay [15], the result was inactive. Further, in [5], the inhibition is 97% (active). Also, the activation in assay [9] was 56.5% (active).
For `Cc1cc(NCc2ccccc2)nc2ccccc12`, the activation in assay [1] was 95% (active); in assay [11] it was 5.93% (active). Besides, the outcome in assay [2], in assay [3], in [4], in [5], in [6] and in [7] was inactive. Besides, the call in assay [9], in [10], in assay [13], in [14] and in assay [15] was inactive. The inhibition is 53.5% (active) in assay [8] and 26.2% (active) in [12].

As usually defined, the inhibition is the share of the control response that was lost under treatment.

The values above are taken from PubChem BioAssay.
